Source: PubChem
Redox H2O2 prof: compounds producing H2O2 with reducing agent – biochemical, NIH compound library profiling, artefact control for MLSCN library redox annotation, primary screen. AID 878. activation, % at 10 µM. DTT-dependent redox cycling H2O2, phenol red/HRP absorbance; 100% = 100 µM peroxide control, 0% = buffer. actives 0.03% (n = 200,000);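 active = activation of at least 50% relative to the plate's high and low controls in the primary single-dose screen; inactive = activation below 50%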;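 also: compound incubated with DTT at 0.8 mM final as the reducing agent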
G6PDH counter: L. mesenteroides G6PDH inhibition counter-screen; Purified L. mesenteroides G6PDH, diaphorase/resazurin coupled fluorescence, 45 min; inhibition, % at 5 µM; actives 0.12% (n = 200,000); in the data active = inhibition above about 50%
S1P3 antagonist: blocks the human S1P3 receptor. Q99500. CHO S1P3 NFAT-BLA reporter, FRET fluorescence, antagonist mode. inhibition, % at 4.98 µM. actives 0.27% (n = 170,000);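 active = inhibition above the plate cutoff, the mean inhibition of test wells on that plate plus 3 SD, cut at about 28% in these data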;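 also: cells challenged with S1P at its EC80 of 0.8 µM; blue over green emission ratio from cleaved BLA substrate after 4 h stimulation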
Tb hexokinase: blocks Trypanosoma brucei hexokinase 1 activity; recombinant TbHK1, G6PDH-coupled NADH A340; inhibition, % at 10 µM; actives 0.11% (n = 220,000); AID 1430;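 active = inhibition of 50% or more in the single-dose primary screen; inactive = inhibition below 50%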
p97 ATPase inh: inhibitors of human p97 ATPase; recombinant p97 ATPase, Kinase-Glo ATP luminescence, 3 h; actives 0.42% (n = 220,000); P55072; inhibition, % at 8 µM; AID 1481; in the data active = inhibition above about 15%
Target sequence (P55072 whole entry, looked up): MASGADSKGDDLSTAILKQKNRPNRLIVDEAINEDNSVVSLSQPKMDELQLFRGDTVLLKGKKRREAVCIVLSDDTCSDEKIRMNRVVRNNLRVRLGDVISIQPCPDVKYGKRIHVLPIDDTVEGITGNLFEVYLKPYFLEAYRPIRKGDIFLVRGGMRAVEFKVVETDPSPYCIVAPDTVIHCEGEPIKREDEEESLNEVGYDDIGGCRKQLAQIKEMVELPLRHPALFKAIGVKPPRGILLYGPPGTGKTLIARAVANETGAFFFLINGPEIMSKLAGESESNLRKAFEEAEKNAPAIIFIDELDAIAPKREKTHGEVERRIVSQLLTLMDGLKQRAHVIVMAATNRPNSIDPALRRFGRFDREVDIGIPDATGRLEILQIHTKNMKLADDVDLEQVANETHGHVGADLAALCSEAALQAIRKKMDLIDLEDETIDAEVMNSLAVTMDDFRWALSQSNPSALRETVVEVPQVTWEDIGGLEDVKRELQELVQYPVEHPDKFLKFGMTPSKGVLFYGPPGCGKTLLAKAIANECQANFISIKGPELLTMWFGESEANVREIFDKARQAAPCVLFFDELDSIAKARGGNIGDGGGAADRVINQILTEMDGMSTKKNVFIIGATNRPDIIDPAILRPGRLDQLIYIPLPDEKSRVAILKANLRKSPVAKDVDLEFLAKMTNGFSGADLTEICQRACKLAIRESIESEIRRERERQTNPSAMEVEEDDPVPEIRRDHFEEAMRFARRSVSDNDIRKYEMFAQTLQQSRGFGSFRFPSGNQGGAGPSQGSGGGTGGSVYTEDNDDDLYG
p97 confirm: human p97 ATPase inhibition, confirmation; actives 44% (n = 760); AID 1517; shares compounds with p97 ATPase inh; inhibition, % at 8 µM; recombinant p97 ATPase, Kinase-Glo ATP luminescence;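 active = percent inhibition of p97 ATPase above a set limit, the primary screen's mean plus 3 SD, cut at about 15% in these data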
Of the large screens only hits and unclear results are named; the others gave an inactive call (follow-up assays come after a bar, where shown). Rows were chosen to be rich in hits. Some 0.84% of all compounds tested hit in one or more screens of this group.

COc1cc(Nc2c3c(nc4ccccc24)CCCC3)cc(OC)c1OC	none
Cn1c(-c2ccccc2)c(/C=N/NC(=O)c2ccc(O)cc2)c2ccccc21	p97 ATPase inh 17 (no result: Redox H2O2 prof, G6PDH counter) | p97 confirm 28
CN1c2ccccc2C(C)(C)C12C=Nc1c(ccc3ccccc13)O2 (configuration not stated)	none (no result: S1P3 antagonist)
Nc1c(-c2ccccc2)c(CSc2nc3ccccc3[nH]2)nn1-c1cccc(C(=O)O)c1	p97 ATPase inh 16 | p97 confirm inactive
O=C(Nc1ccccc1)C1CC2CCCC(C1)C2=O (configuration not stated)	p97 ATPase inh 17 | p97 confirm inactive
Oc1c(C(c2ccc(F)cc2)N2CCc3ccccc3C2)sc2ncnn12 (configuration not stated)	none
O=C(CCl)Nc1ccccc1C(=O)NCc1ccccc1	p97 ATPase inh 18 | p97 confirm 16
COc1ccc(N2CCN(CC(=O)c3c(C)n(C)c4ccc(OC)cc34)CC2)cc1	p97 ATPase inh 27 (no result: Redox H2O2 prof, G6PDH counter) | p97 confirm 34
O=c1[nH]c(S)c(/C=C2\C=Nc3ccccc32)s1	p97 ATPase inh 22 (no result: Redox H2O2 prof, G6PDH counter) | p97 confirm 16
Cc1ccc(C)c(SCC(=O)OC/C(O)=C(\C#N)c2nc3ccccc3[nH]2)c1	p97 ATPase inh 18 | p97 confirm 40
O=C(O)c1cc(-c2c[nH]c3ccccc23)nc2ccc3ccccc3c12	p97 ATPase inh 20 | p97 confirm 20
N#Cc1c(-c2ccccc2)c(-c2ccccc2)nn(CC(=O)NNC(=O)Nc2ccc(Cl)cc2)c1=O	p97 ATPase inh 31 (no result: Redox H2O2 prof, G6PDH counter) | p97 confirm 27
Cc1ccc2c(CN3CCN(C(=O)c4ccco4)CC3)cc(=O)oc2c1C	none
Oc1ccc(-c2n[nH]c(=S)n2-c2ccc3c(c2)OCCO3)c(O)c1	none
NNC(=O)CC12CC3CC(C1)CC(n1ncnn1)(C3)C2	none
COc1ccc(N2CCN(Cc3nc4c(c(=O)[nH]c(=O)n4C)n3CC(C)=O)CC2)cc1	none
O=C(CCn1c(=S)oc2ccccc21)NC1CCCCCC1	p97 ATPase inh 16 (no result: Redox H2O2 prof, G6PDH counter) | p97 confirm inactive
N#C/C(=C(/O)c1cc2ccccc2o1)c1nc2ccccc2s1	p97 ATPase inh 26 (no result: Redox H2O2 prof, G6PDH counter) | p97 confirm 24
C=CCn1c(NC(=O)c2ccccc2Cl)c(C#N)c2nc3ccccc3nc21	p97 ATPase inh 43 | p97 confirm 28
COc1ccc2[nH]cc(C(=O)CCl)c2c1	p97 ATPase inh 42 (no result: Redox H2O2 prof, G6PDH counter) | p97 confirm 46
Cc1cc(Br)ccc1SCC(=O)OC/C(O)=C(\C#N)c1nc2ccccc2[nH]1	none (no result: Redox H2O2 prof, G6PDH counter)
CCS(=O)(=O)c1ccc(O)c(NC(=O)COc2ccc(C)cc2)c1	none
COc1ccc(CNC(=O)COC(=O)CCCOc2ccc(Cl)cc2Cl)cc1	none
Cc1ccccc1-c1n[nH]c(=S)n1/N=C/C=C/c1ccco1	none (no result: Redox H2O2 prof, G6PDH counter)
COc1ccc(CCn2c(N)c(C(=O)NCc3ccco3)c3nc4ccccc4nc32)cc1	p97 ATPase inh 16 | p97 confirm inactive
COCCCNC(=O)CN(Cc1ccc(Cl)cc1)S(C)(=O)=O	none
COC(=O)c1ccccc1NC(=S)NC(=O)C1CCCCC1	p97 ATPase inh 18 | p97 confirm 19
COc1ccc(N2CCN(CC(=O)Nc3c(C)cc(C)cc3C)CC2)cc1	none
O=C(CSc1nnc(-c2ccco2)n1-c1ccccc1)N1CCN(C(=O)c2ccco2)CC1	none
N#C/C(=C(/O)CCl)c1nc2ccccc2[nH]1	p97 ATPase inh 38 | p97 confirm 30
COc1ccc(-c2nc(-c3cccs3)c(-c3cccs3)[nH]2)cc1O	p97 ATPase inh 15 | p97 confirm 26
CCOc1ccc(/C=C(\C#N)C(=O)c2c(C)[nH]c3ccccc23)cc1OC	none
O=C(CCCN1C(=O)/C(=C/c2ccco2)SC1=S)Nc1cccc(C(=O)O)c1	p97 ATPase inh 33 (no result: Redox H2O2 prof, G6PDH counter) | p97 confirm inactive
N#C/C(=C(\O)Cc1ccccc1)c1nc2ccccc2[nH]1	none (no result: S1P3 antagonist)
COC(=O)c1ccccc1NC(=S)NC(=O)c1ccccc1	p97 ATPase inh 26 (no result: S1P3 antagonist) | p97 confirm 21
Cc1ccc(CN2CCNC(=O)C2CC(=O)N(C)C(C2CC2)C2CC2)o1 (configuration not stated)	none
O=C(Cn1nnc2ccccc21)c1ccc(Br)cc1	none (no result: Redox H2O2 prof, G6PDH counter)
Cc1cc(-c2n[nH]c(=S)n2/N=C/C=C/c2ccco2)n[nH]1	p97 ATPase inh 24 (no result: Redox H2O2 prof, G6PDH counter) | p97 confirm inactive
COc1ccc2ccc3c(c2c1)N=CC1(O3)N(C)c2ccccc2C1(C)C (configuration not stated)	p97 ATPase inh 16 (no result: S1P3 antagonist) | p97 confirm inactive
S=c1[nH]nc(-c2ccc(Cl)cc2)n1/N=C/C=C/c1ccco1	p97 ATPase inh 16 (no result: Redox H2O2 prof, G6PDH counter) | p97 confirm inactive
O=C(O)c1ccc(-c2nc(-c3ccccc3)c(-c3cccs3)[nH]2)cc1	none (no result: Redox H2O2 prof, G6PDH counter)
Cc1[nH]c2ccccc2c1/C=N/NC(=O)c1cccc([N+](=O)[O-])c1	none
COc1ccc(S(=O)(=O)N(Cc2cc3cc(C)ccc3[nH]c2=O)CC2CCCO2)cc1 (configuration not stated)	none (no result: S1P3 antagonist)
O=c1cc(/C=C/c2cccs2)[nH]c2ccccc12	none (no result: S1P3 antagonist)
CC(C)(C)NC(=O)c1ccc2c(c1)CCO2	none (no result: Redox H2O2 prof, G6PDH counter)
O=C(CCCN1C(=O)/C(=C\c2cccs2)SC1=S)Nc1cccc(C(=O)O)c1	none
S=C(NCc1ccncc1)Nc1cccc(Cl)c1	none
Cc1nn(Cc2ccccc2Cl)c(C)c1NC(=O)c1nc2ncccn2n1	none (no result: S1P3 antagonist)
COc1ccc2c(c1)c(C(=O)CN1CCOCC1)c(C)n2C	none (no result: S1P3 antagonist)
CCCCn1c(NC(C)=O)c(C#N)c2nc3ccccc3nc21	p97 ATPase inh 30 | p97 confirm inactive
O=C(NCC1CCCO1)c1onc(CSc2cccc3ccccc23)c1C(=O)O (configuration not stated)	none (no result: S1P3 antagonist)
CCn1nc([N+](=O)[O-])c(C(C#N)c2nc3cc(C(F)(F)F)ccc3s2)c(Cl)c1=O (configuration not stated)	p97 ATPase inh 35 (no result: S1P3 antagonist) | p97 confirm 42
CC(C)N(CC(N)=O)C(=O)Cc1coc2cc3c(cc12)CCC3	p97 ATPase inh 26 | p97 confirm inactive
COC(=O)c1ccccc1NC(=S)NC(=O)c1ccccc1C	p97 ATPase inh 36 (no result: S1P3 antagonist) | p97 confirm 39
Cc1c(O)ccc2c(O)c(NC(=O)c3ccc4c(c3)CCC(C)(C)O4)c(=O)oc12	p97 ATPase inh 29 (no result: Redox H2O2 prof, G6PDH counter) | p97 confirm inactive
O=C1c2oc3ccc(F)cc3c(=O)c2C(c2ccncc2)N1CCN1CCOCC1 (configuration not stated)	none (no result: Redox H2O2 prof, Tb hexokinase, p97 ATPase inh)
O=C(NNc1cc(N2CCOCC2)nc(N2CCOCC2)n1)c1ccc([N+](=O)[O-])cc1	p97 ATPase inh 22 | p97 confirm inactive
